About 83,000 compounds went through this panel and 20% of them were active in at least one assay; those are over-represented in the sample as a whole.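 Growth was measured after 48 h exposure to one concentration of compound in 96-well plates. Values under 10 count as active.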 Values without a mark were called inactive. Activity calls are given as the source filed them.

Among the test systems are DU-145 prostate; K-562 leukemia; MALME-3M melanoma; MDA-MB-231 breast; RXF 393 renal; SF-268 CNS; SF-295 CNS; SF-539 CNS; UACC-257 melanoma; M14 melanoma; HCT-15 colon; HT29 colon; SNB-75 CNS; SNB-19 CNS; U251 CNS; PC-3 prostate; SK-MEL-5 melanoma; UACC-62 melanoma; LOX IMVI melanoma; SK-MEL-28 melanoma.
What all share (assay): NCI-60 one-dose screen, 48 h (100 = growth as untreated, 0 = no growth, -100 = all killed)
What all share (details): 10 µM unless noted

Turning to `CCOC(=O)c1nc2c3ccccc3ccn2c1C(=O)OC`, the growth was 104% with DU-145 prostate; 113% with K-562 leukemia; 100% with MALME-3M melanoma; 99.9% with MDA-MB-231 breast; 93.8% with RXF 393 renal; 101% in the test with SF-268 CNS. For the same molecule, the growth with SF-295 CNS is 106%; in the test on SF-539 CNS, 100%; with UACC-257 melanoma, 102%; in the test with M14 melanoma, 107%; in the test on HCT-15 colon, 97%; with HT29 colon, 90.1%. Also, the growth was 78.9% in the test on SNB-75 CNS; 91.4% in the test with SNB-19 CNS; 96.2% in the test with U251 CNS; 105% in the test with PC-3 prostate; 96.6% in the test with SK-MEL-5 melanoma; 89.4% in the test with UACC-62 melanoma. The growth was 109% in the test with LOX IMVI melanoma and 96.5% in the test with SK-MEL-28 melanoma.

Regarding `O=C(N/N=C\c1cc(Cl)ccc1O)N/N=C/c1cc(Cl)ccc1O`, the growth was 87.4% in the test on DU-145 prostate; 18.4% in the test on K-562 leukemia; 74.1% with MALME-3M melanoma; 48.3% in the test on MDA-MB-231 breast; 85% in the test with RXF 393 renal; 57.9% with SF-268 CNS. The growth in the test on SF-295 CNS was 25.5%; in the test on SF-539 CNS, 39.3%; with UACC-257 melanoma, 65.5%; in the test on M14 melanoma, 50.4%; with HCT-15 colon, 32.5%; in the test with HT29 colon it was 93.9%. For the same molecule, the growth was 39.8% in the test with SNB-75 CNS; 58.2% in the test with SNB-19 CNS; 49.9% in the test with U251 CNS; 40% in the test with PC-3 prostate; 52.1% with SK-MEL-5 melanoma; 54.7% in the test on UACC-62 melanoma. Besides, the growth with LOX IMVI melanoma is 42.6%; in the test with SK-MEL-28 melanoma, 80.4%.

As to `Cc1cc(NN=C(c2ccc(O)cc2)c2ccc(O)cc2)c([N+](=O)[O-])cc1[N+](=O)[O-]`, the growth is 81.8% with DU-145 prostate; 99.1% with K-562 leukemia; 100% in the test with MALME-3M melanoma; 59.6% with MDA-MB-231 breast; 25.7% in the test on RXF 393 renal; 53.9% in the test with SF-268 CNS. In addition, the growth in the test with SF-295 CNS is 43.6%; with SF-539 CNS, 69.5%; with UACC-257 melanoma it was 42.5%; in the test with M14 melanoma, 36.8%; in the test on HCT-15 colon, 46.3%; with HT29 colon, 91.5%. For the same molecule, the growth in the test on SNB-75 CNS is 74.3%; in the test on SNB-19 CNS, 89.3%; in the test on U251 CNS it was 49.4%; with PC-3 prostate, 38.4%; in the test on SK-MEL-5 melanoma, 46%; in the test on UACC-62 melanoma, 69.1%. The values for the growth in the test with LOX IMVI melanoma and in the test with SK-MEL-28 melanoma were 25.3% and 61.6%, respectively.

For the molecule `CSc1nc2sc3cc(Cl)c(Cl)cc3n2c(=N)c1C#N`, the growth in the test with DU-145 prostate is 107%; with K-562 leukemia it was 116%; in the test with MALME-3M melanoma, 101%; in the test with MDA-MB-231 breast, 83.7%; in the test on RXF 393 renal, 149%; in the test with SF-268 CNS it was 104%. Besides, the growth in the test on SF-295 CNS was 99%; in the test on SF-539 CNS, 91.3%; with UACC-257 melanoma, 99.8%; with M14 melanoma, 94.3%; in the test with HCT-15 colon it was 104%; in the test on HT29 colon it was 94.6%. Besides, the growth is 69.2% in the test on SNB-75 CNS; 100% with SNB-19 CNS; 105% in the test on U251 CNS; 97.6% in the test on PC-3 prostate; 86.4% with SK-MEL-5 melanoma; 82.2% in the test with UACC-62 melanoma. In addition, the growth with LOX IMVI melanoma was 94.5%; in the test with SK-MEL-28 melanoma, 108%.

As for `CC(=O)n1cc(C=O)c2ccccc21`, the growth with DU-145 prostate was 104%; with K-562 leukemia, 87.3%; in the test on MALME-3M melanoma it was 102%; in the test with MDA-MB-231 breast, 113%; in the test on RXF 393 renal it was 113%; with SF-268 CNS, 102%. Further, the growth in the test with SF-295 CNS was 101%; in the test with SF-539 CNS, 104%; with UACC-257 melanoma, 94.7%; with M14 melanoma, 102%; in the test with HCT-15 colon, 106%; in the test on HT29 colon it was 97.7%. Further, the growth in the test on SNB-75 CNS was 81.7%; with SNB-19 CNS it was 100%; in the test on U251 CNS, 86.3%; in the test on PC-3 prostate it was 93.5%; with SK-MEL-5 melanoma, 97.2%; in the test with UACC-62 melanoma, 94.2%. The growth was 93.8% in the test with LOX IMVI melanoma and 105% with SK-MEL-28 melanoma.

As for `CCN(CC)c1ccc(/C=C/C=C2\NC(=O)NC2=O)cc1`, the growth in the test on DU-145 prostate is 40.8%; in the test with K-562 leukemia it was 13.9%; in the test with MALME-3M melanoma, 51.8%; in the test on MDA-MB-231 breast, 64.1%; in the test on RXF 393 renal, 2.31% (active); with SF-268 CNS, 54.8%. Besides, the growth is 24.1% in the test with SF-295 CNS; 10.4% in the test with SF-539 CNS; 43% in the test with UACC-257 melanoma; 17.7% with M14 melanoma; 29.5% with HCT-15 colon; -30.1% (active) with HT29 colon. Also, the growth with SNB-75 CNS was 33.8%; in the test with SNB-19 CNS, 34.6%; in the test on U251 CNS, 29.1%; in the test with PC-3 prostate, 18.9%; with SK-MEL-5 melanoma, 8.64% (active); in the test on UACC-62 melanoma, 33%. Besides, the growth with LOX IMVI melanoma was 33.2%; in the test on SK-MEL-28 melanoma it was 57.5%.

For the molecule `COc1ccc(-c2cc(-c3ccc(Cl)cc3)nc(SCCCCCCC(=O)NO)n2)cc1`, the growth is 24.6% in the test on DU-145 prostate; 20.1% with K-562 leukemia; 11.7% with MALME-3M melanoma; 45.8% with MDA-MB-231 breast; -0.367% (active) in the test with RXF 393 renal; 31.7% in the test on SF-268 CNS. For the same molecule, the growth was 36.3% in the test with SF-295 CNS; 34.8% in the test with SF-539 CNS; 23% with UACC-257 melanoma; 22.3% in the test on M14 melanoma; 15.5% in the test with HCT-15 colon; 10.8% with HT29 colon. In addition, the growth was 34.5% in the test with SNB-75 CNS; 35.9% in the test on SNB-19 CNS; 19% with U251 CNS; 49.2% in the test with PC-3 prostate; -6.04% (active) with SK-MEL-5 melanoma; 14.9% in the test with UACC-62 melanoma. Also, the growth was -17.6% (active) in the test with LOX IMVI melanoma and 57.6% in the test with SK-MEL-28 melanoma.

As to `Cc1ccc(-c2cc(-c3ccc(C)cc3)nc(NCCNc3ccnc4cc(Cl)ccc34)n2)cc1`, the growth in the test with DU-145 prostate was -26.4% (active); in the test with K-562 leukemia, -14.4% (active); in the test on MALME-3M melanoma it was -81.4% (active); in the test on MDA-MB-231 breast, -89.1% (active); in the test with RXF 393 renal, -70.4% (active); in the test on SF-268 CNS it was -21.9% (active). In addition, the growth in the test on SF-295 CNS is -76.3% (active); with SF-539 CNS it was -80.6% (active); in the test on UACC-257 melanoma it was -60.9% (active); in the test with M14 melanoma, -88.8% (active); in the test on HCT-15 colon, -84.9% (active); in the test with HT29 colon, -36% (active). Moreover, the growth in the test with SNB-75 CNS was -30.2% (active); with SNB-19 CNS, 16.8%; in the test with U251 CNS, -84.4% (active); in the test with PC-3 prostate, -22.8% (active); with SK-MEL-5 melanoma it was -93.1% (active); with UACC-62 melanoma, -79.9% (active). The growth in the test on LOX IMVI melanoma is -92.3% (active); in the test with SK-MEL-28 melanoma, -83.6% (active).

These data come from PubChem BioAssay (NCI).
